Source: article PMC7862700, “An all-to-all approach to the identification of sequence-specific readers for epigenetic DNA modifications on cytosine”

Columns and labels:
Test in all cases: DAPPL (digital affinity profiling via proximity ligation, sequencing); 10 mM Tris-HCl pH 7.5, 50 mM NaCl, 1 mM DTT, 4% glycerol, room temperature, 30 min; GST-TFs on glutathione beads, 16-mer random dsDNA library, 0.1% formaldehyde crosslink after washing; high values mean tight binding
FEV = target: T1, FEV (Homo sapiens, UniProt Q99581 1-238); conditions: protein: recombinant; tags: N-terminal GST; dsDNA, one strand shown
T1 sequence: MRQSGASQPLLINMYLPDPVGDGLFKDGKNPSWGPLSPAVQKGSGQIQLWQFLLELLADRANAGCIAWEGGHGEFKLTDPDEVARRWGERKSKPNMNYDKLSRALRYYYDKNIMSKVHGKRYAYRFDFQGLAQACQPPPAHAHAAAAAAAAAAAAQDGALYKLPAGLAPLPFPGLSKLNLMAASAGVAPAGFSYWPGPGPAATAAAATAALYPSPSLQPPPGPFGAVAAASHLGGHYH
In short: (§1)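 Beads coated with glutathione captured GST-fused human transcription factors that had been expressed in yeast, and the factors were then given DNA barcodes and pooled with a tag-only sample. The pools were incubated with 200 nmole of a random double-stranded 16-mer DNA library in Tris/NaCl/DTT/glycerol buffer for 30 min at room temperature, washed, crosslinked with 0.1% formaldehyde and proximity-ligated with BsaI/T4 ligase at 37 °C for 1 h. PCR amplification and Illumina NextSeq500 sequencing came last. Binding signal is each hexamer's read frequency for a factor divided by its frequency for the tag-only sample.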

ETV5 = ETV5 (Homo sapiens, UniProt P41161 1-510); conditions: protein: recombinant; tags: N-terminal GST; dsDNA, one strand shown
ETV5, sequence (P41161 whole entry): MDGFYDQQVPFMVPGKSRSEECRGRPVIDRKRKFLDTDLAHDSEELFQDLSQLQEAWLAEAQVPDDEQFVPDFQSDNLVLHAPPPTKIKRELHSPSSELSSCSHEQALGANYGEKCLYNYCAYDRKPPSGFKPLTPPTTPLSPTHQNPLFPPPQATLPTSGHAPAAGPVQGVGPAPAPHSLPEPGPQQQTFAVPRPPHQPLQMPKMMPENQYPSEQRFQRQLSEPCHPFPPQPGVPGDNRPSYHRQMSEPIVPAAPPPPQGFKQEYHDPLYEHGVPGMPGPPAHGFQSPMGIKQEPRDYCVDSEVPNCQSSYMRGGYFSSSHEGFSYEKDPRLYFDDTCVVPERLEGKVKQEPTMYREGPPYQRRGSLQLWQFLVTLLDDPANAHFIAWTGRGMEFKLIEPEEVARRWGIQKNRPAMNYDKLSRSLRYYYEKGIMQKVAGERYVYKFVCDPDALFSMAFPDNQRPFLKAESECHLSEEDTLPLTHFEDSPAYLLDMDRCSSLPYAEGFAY
In short: as §1

HSF1 = HSF1 (Homo sapiens, UniProt Q00613 1-529); conditions: protein: recombinant; tags: N-terminal GST; chain copies: 3; dsDNA, one strand shown
HSF1, sequence (Q00613 whole entry): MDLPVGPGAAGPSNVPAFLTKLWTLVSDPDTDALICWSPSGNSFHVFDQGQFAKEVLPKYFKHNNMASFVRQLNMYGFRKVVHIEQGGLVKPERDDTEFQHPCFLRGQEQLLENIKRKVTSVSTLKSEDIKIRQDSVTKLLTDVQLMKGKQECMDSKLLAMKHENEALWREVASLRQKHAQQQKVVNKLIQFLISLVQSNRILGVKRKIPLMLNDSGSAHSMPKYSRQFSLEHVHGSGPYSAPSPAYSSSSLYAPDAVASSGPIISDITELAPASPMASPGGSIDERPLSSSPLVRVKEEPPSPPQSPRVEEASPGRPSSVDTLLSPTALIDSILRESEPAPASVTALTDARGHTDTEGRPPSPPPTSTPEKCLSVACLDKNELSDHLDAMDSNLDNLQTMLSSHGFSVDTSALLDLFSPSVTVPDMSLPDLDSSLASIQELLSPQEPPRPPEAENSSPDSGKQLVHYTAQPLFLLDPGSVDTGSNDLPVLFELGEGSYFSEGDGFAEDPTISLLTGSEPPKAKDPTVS
In short: as §1

SPIC = target: T2, SPIC (Homo sapiens, UniProt Q8N5J4 1-248); conditions: protein: recombinant; tags: N-terminal GST; dsDNA, one strand shown
T2 sequence: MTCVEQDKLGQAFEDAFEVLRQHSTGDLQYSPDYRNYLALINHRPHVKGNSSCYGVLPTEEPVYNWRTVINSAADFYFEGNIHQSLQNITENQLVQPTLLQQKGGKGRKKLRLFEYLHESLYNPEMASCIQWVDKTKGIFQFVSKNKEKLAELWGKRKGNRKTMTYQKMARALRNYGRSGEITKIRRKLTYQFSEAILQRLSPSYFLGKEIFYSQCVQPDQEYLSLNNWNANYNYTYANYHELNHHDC
In short: as §1

ELF4 = ELF4 (Homo sapiens, UniProt Q99607 1-663); conditions: protein: recombinant; tags: N-terminal GST; dsDNA, one strand shown
ELF4, sequence (Q99607 whole entry): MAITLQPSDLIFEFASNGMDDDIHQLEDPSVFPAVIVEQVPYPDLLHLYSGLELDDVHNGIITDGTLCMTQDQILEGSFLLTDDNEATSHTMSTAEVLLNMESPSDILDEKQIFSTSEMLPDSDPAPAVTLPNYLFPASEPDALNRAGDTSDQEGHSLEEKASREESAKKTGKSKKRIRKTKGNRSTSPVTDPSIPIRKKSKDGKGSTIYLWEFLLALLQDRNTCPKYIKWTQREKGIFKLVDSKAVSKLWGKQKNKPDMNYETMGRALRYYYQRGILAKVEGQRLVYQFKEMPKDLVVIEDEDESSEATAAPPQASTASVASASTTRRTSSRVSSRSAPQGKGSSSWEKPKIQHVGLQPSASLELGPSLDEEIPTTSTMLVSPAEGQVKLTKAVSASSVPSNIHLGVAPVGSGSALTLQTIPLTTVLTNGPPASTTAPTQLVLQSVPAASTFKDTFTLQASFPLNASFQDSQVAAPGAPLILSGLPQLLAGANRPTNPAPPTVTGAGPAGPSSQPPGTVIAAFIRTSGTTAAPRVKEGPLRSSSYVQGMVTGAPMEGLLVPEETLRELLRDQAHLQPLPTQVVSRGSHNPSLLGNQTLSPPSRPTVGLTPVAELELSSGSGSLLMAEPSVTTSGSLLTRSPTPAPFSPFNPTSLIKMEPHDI
In short: as §1

ELK4 = target: T3, ELK4 (Homo sapiens, UniProt P28324-2 1-405); conditions: protein: recombinant; tags: N-terminal GST; dsDNA, one strand shown
T3 sequence: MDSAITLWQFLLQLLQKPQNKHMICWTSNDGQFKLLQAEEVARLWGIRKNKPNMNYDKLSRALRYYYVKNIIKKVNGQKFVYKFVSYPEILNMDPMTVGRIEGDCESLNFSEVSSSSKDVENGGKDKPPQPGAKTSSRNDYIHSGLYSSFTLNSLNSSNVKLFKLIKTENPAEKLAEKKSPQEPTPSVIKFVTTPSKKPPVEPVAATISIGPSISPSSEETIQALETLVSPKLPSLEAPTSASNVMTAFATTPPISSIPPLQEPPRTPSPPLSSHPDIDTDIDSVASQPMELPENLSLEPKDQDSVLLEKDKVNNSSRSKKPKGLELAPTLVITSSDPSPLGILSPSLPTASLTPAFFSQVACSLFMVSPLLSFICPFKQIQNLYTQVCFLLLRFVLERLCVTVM
In short: as §1

ETV2 = target: T4, ETV2 (Homo sapiens, UniProt O00321 1-342); conditions: protein: recombinant; tags: N-terminal GST; dsDNA, one strand shown
T4 sequence: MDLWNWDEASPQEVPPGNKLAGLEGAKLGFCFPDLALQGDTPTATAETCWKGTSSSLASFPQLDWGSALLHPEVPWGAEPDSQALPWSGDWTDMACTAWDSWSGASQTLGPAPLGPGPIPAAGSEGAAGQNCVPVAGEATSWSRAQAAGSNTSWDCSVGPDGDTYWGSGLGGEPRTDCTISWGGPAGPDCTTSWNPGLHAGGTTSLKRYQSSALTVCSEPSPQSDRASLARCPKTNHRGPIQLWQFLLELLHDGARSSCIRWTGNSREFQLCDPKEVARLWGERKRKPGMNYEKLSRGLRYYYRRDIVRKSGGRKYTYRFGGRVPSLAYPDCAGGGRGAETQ
In short: as §1

ELF3 = target: T5, ELF3 (Homo sapiens, UniProt P78545 1-371); conditions: protein: recombinant; tags: N-terminal GST; dsDNA, one strand shown
T5 sequence: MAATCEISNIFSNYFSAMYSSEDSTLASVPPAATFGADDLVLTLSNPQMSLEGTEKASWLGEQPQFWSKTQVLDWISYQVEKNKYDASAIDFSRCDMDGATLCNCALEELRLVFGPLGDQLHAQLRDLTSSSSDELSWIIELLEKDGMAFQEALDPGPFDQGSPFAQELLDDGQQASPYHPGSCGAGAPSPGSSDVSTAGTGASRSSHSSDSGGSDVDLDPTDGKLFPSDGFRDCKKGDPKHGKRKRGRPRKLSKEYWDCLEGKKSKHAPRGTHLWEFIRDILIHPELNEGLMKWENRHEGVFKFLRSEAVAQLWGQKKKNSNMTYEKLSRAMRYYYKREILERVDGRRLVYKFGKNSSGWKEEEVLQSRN
In short: as §1

CRX = CRX (Homo sapiens, UniProt O43186 1-299); conditions: protein: recombinant; tags: N-terminal GST; dsDNA, one strand shown
CRX, sequence (O43186 whole entry): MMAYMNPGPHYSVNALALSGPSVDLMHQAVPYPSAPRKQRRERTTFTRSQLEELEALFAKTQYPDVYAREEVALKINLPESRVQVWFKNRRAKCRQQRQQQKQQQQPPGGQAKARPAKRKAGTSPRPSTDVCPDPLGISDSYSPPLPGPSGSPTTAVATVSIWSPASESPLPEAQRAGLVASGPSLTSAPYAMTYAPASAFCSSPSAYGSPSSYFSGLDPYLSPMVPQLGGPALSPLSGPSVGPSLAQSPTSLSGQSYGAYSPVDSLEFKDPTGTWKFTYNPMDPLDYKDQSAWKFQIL
In short: as §1

ETV1 = ETV1 (Homo sapiens, UniProt P50549 1-477); conditions: protein: recombinant; tags: N-terminal GST; dsDNA, one strand shown
ETV1, sequence (P50549 whole entry): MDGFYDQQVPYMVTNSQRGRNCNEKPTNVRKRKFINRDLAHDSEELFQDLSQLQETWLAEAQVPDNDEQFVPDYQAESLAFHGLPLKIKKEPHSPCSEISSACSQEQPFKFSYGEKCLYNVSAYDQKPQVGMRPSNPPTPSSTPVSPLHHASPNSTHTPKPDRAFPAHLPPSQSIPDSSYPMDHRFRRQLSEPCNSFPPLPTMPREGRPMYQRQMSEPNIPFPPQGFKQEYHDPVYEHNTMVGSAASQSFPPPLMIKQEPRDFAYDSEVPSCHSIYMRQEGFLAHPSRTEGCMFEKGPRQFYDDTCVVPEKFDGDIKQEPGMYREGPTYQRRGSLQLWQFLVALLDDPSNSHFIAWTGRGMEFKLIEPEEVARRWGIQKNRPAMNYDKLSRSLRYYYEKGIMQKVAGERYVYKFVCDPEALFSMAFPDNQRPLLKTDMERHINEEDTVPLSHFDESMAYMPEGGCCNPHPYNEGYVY
In short: as §1

ERF = target: T6, ERF (Homo sapiens, UniProt P50548 1-548); conditions: protein: recombinant; tags: N-terminal GST; dsDNA, one strand shown
T6 sequence: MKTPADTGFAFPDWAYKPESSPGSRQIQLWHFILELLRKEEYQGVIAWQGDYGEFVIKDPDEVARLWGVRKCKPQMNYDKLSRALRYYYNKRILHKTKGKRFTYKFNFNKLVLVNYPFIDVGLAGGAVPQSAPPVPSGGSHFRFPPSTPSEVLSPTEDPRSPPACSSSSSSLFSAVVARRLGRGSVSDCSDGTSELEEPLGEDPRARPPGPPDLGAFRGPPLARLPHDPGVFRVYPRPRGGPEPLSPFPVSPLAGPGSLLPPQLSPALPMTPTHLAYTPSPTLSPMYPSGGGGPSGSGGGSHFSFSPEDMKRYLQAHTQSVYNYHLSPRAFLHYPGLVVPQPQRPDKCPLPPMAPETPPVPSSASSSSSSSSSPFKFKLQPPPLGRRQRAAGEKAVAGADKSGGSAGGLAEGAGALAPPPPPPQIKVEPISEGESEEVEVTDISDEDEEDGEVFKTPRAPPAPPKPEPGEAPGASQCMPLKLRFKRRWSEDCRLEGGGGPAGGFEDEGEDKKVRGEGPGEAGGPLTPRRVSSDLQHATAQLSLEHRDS
In short: as §1

ETV3L = target: T7, ETV3L (Homo sapiens, UniProt Q6ZN32 1-361); conditions: protein: recombinant; tags: N-terminal GST; dsDNA, one strand shown
T7 sequence: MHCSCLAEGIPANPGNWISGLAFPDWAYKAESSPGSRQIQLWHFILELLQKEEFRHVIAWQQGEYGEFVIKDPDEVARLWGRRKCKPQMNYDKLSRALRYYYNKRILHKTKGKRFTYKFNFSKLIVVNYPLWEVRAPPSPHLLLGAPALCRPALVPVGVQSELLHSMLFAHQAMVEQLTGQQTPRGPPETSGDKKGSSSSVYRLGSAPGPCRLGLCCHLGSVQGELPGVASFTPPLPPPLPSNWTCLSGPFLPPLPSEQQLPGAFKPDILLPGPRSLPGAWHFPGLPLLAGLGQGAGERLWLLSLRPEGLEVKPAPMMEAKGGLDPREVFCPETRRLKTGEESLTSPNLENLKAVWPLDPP
In short: as §1

ETS2 = target: T8, ETS2 (Homo sapiens, UniProt P15036 1-469); conditions: protein: recombinant; tags: N-terminal GST; dsDNA, one strand shown
T8 sequence: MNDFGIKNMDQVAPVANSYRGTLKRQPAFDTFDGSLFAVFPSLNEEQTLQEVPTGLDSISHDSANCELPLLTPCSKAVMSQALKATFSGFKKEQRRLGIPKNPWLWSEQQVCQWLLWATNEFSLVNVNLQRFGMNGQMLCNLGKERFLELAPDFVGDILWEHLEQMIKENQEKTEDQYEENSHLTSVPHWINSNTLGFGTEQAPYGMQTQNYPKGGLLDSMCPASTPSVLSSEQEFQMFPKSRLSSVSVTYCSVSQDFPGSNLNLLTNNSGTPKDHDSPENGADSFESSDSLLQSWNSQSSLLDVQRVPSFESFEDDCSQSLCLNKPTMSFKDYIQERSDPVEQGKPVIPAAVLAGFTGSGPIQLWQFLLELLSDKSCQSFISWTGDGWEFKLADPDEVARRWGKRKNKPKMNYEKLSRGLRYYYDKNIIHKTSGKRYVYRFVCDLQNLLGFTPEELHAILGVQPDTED
In short: as §1

SPDEF = target: T9, SPDEF (Homo sapiens, UniProt O95238 1-335); conditions: protein: recombinant; tags: N-terminal GST; dsDNA, one strand shown
T9 sequence: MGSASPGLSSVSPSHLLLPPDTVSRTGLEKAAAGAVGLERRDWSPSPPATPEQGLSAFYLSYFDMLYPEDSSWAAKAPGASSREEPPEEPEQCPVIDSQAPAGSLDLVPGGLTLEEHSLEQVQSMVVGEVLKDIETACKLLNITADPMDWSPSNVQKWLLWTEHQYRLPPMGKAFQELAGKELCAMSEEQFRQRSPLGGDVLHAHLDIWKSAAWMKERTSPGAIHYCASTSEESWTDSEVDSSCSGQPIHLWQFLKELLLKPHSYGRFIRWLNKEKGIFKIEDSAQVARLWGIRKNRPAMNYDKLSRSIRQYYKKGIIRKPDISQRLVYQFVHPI
In short: as §1

ETV7 = target: T10, ETV7 (Homo sapiens, UniProt Q9Y603 1-341); conditions: protein: recombinant; tags: N-terminal GST; dsDNA, one strand shown
T10 sequence: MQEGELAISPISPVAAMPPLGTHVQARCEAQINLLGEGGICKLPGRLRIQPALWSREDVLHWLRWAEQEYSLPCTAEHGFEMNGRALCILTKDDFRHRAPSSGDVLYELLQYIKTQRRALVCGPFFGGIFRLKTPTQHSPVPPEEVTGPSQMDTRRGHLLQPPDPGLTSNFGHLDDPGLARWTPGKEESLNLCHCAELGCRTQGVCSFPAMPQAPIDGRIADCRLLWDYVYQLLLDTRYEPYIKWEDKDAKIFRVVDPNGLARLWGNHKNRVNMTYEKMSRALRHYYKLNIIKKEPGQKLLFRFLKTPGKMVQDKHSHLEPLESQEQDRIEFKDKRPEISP
In short: as §1

ELF5 = target: T11, ELF5 (Homo sapiens, UniProt Q9UKW6-2 1-255); conditions: protein: recombinant; tags: N-terminal GST; dsDNA, one strand shown
T11 sequence: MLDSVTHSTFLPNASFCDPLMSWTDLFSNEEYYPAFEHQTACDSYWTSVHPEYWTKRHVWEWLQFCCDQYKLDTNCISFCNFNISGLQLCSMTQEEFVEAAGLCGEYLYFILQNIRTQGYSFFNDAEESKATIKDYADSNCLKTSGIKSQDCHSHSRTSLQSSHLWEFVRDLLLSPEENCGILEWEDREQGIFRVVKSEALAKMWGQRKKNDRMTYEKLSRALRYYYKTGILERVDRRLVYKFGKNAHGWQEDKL
In short: as §1

ETV3 = target: T12, ETV3 (Homo sapiens, UniProt P41162-2 1-143); conditions: protein: recombinant; tags: N-terminal GST; dsDNA, one strand shown
T12 sequence: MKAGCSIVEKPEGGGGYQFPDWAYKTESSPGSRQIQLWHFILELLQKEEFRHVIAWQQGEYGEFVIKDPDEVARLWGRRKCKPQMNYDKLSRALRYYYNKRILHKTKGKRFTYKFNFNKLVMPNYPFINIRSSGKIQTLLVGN
In short: as §1

ETV6 = ETV6 (Homo sapiens, UniProt P41212 1-452); conditions: protein: recombinant; tags: N-terminal GST; dsDNA, one strand shown
ETV6, sequence (P41212 whole entry): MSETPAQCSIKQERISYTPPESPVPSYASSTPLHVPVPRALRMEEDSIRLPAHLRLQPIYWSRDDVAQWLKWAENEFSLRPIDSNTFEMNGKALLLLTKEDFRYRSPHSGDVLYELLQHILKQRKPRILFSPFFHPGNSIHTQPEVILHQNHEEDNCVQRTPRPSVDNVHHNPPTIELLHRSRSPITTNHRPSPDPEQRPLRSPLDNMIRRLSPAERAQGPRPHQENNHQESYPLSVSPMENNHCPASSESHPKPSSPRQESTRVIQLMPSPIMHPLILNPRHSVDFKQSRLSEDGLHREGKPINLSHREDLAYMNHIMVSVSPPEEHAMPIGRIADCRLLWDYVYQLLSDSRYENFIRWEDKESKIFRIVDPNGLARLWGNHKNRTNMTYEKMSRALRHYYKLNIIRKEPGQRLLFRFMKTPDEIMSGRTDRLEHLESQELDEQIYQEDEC
In short: as §1

## TCTGTG
FEV
  binding signal: 1.07 fold enrichment (6-mer frequency, TF over GST control)
ETV5
  binding signal: 1.08 fold enrichment (6-mer frequency, TF over GST control)
HSF1
  binding signal: 1.05 fold enrichment (6-mer frequency, TF over GST control)
SPIC
  binding signal: 1.34 fold enrichment (6-mer frequency, TF over GST control)
ELF4
  binding signal: 1.2 fold enrichment (6-mer frequency, TF over GST control)
ELK4
  binding signal: 1.21 fold enrichment (6-mer frequency, TF over GST control)
ETV2
  binding signal: 1.1 fold enrichment (6-mer frequency, TF over GST control)
ELF3
  binding signal: 1.07 fold enrichment (6-mer frequency, TF over GST control)
CRX
  binding signal: 1.09 fold enrichment (6-mer frequency, TF over GST control)
ETV1
  binding signal: 1.16 fold enrichment (6-mer frequency, TF over GST control)
ERF
  binding signal: 1.15 fold enrichment (6-mer frequency, TF over GST control)
ETV3L
  binding signal: 1.2 fold enrichment (6-mer frequency, TF over GST control)
ETS2
  binding signal: 1.13 fold enrichment (6-mer frequency, TF over GST control)
SPDEF
  binding signal: 1.06 fold enrichment (6-mer frequency, TF over GST control)
ETV7
  binding signal: 1.26 fold enrichment (6-mer frequency, TF over GST control)
ELF5
  binding signal: 1.04 fold enrichment (6-mer frequency, TF over GST control)
ETV3
  binding signal: 1.04 fold enrichment (6-mer frequency, TF over GST control)
ETV6
  binding signal: 1.07 fold enrichment (6-mer frequency, TF over GST control)
